Compound activity from PubChem BioAssay.
In the library only some 7.3% were active in any assay of this set; here they are far more common.
NPC1 promoter act: activates the NPC1 promoter; hit rate 2.4% among 320,000; Huh7 NPC1 promoter luciferase reporter, 24 h; Potency, µM (series often up to 9.22 µM), for the others: at the top dose activation, usual class: activators; note: % of control where 0% means no effect; nearly all actives have a fitted effect of over 60% in size
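Stable NPC1-promoter luciferase Huh7 line; cpd (DMSO) 24 h, 37 °C, 5% CO2; Amplite luciferase reagent 10 min RT; luminescence readout. qHTS format.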
Luc counter: blocks Kinase-Glo luciferase, a counter-screen artifact | Q27757 | Kinase-Glo luciferase, ATP luminescence, 8 min | Potency, µM (doses to about 38.3 µM), without a hit: at the highest dose activity change, negative = inhibition, actives largely listed as inhibitors | hit rate 0.28% among 200,000 | AID 1379; note: % is set by controls: 0 for no effect and ±100 for the full control effect; nearly all actives have a fitted effect of over 60% in size
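Light output from Kinase-Glo luciferase with luciferin and 10 uM ATP in 50 mM imidazole pH 7.2, KCl, MgCl2, Tween 20, BSA; compound pin-delivered, 8-min ambient incubation, then luminescence read.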
FLuc modulator: firefly luciferase modulation, counter-screen for miR-21 project; purified FLuc, Km substrates, luminescence inhibition; P08659; hit rate 6.9% among 360,000; Potency, µM (doses to about 57.5 µM), for the others: at the top dose activity change, negative = inhibition, most hits filed as inhibitors;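 note: plate controls were vehicle for no effect and reference inhibitor for full effect; nearly all actives have a fitted effect of over 55% in size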
Target sequence (P08659 whole entry, looked up): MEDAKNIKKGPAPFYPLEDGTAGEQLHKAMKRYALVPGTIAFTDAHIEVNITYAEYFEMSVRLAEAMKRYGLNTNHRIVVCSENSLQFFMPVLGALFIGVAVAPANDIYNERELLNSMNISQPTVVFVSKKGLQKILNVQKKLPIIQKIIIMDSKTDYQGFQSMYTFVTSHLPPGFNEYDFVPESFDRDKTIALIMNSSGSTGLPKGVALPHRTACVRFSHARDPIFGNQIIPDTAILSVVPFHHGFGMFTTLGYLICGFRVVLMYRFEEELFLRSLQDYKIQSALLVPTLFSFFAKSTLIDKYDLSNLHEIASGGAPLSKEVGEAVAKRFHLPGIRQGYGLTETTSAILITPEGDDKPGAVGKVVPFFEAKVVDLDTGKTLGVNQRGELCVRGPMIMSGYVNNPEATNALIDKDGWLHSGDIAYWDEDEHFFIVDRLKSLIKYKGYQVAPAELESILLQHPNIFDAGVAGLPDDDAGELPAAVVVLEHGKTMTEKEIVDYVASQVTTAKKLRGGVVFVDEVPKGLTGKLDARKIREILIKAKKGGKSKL
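Purified P. pyralis luciferase, 10 nM final, with Km-level 10 uM D-luciferin and 10 uM ATP in 50 mM Tris acetate pH 7.5, 10 mM Mg acetate, 0.01% Tween-20, 0.05% BSA; 6-point qHTS titration about 60 µM downward; luminescence read.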
ELG1 genotoxic: inducers of genotoxicity in HEK293T ELG1-luciferase cells | AID 504466 | hit rate 1.3% among 330,000 | HEK293T ELG1-luciferase reporter, luminescence, 16 h | Potency, µM (highest dose often 46 µM), for the others: at the highest dose activity change, positive = activation, usual class: activators; note: % of control where 0% means no effect; nearly all actives have a fitted effect of over 60% in size
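Genotoxicity was scored as increased ELG1-luciferase reporter signal, measured by ONE-Glo luminescence (30 min, room temperature). Compound or vehicle exposure of the HEK293T reporter cells lasted 16 hr at 37°C.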
Rab9 prom act: activates the Rab9 promoter. Huh7 Rab9 promoter-luciferase reporter, luminescence, 24 h. AID 485297. Potency, µM (top dose mostly 9.22 µM), inactives show top-dose activation, negative = inhibition, usual class: activators. hit rate 2.8% among 320,000; note: % of control where 0% means no effect; nearly all actives have a fitted effect of over 60% in size
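Using Huh7 cells stably transfected with Rab9 promoter–luciferase, compounds were incubated 24 h at 37 °C, 5% CO2; luciferase luminescence was read 10 min after reagent addition.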
SMN2 splice enh: enhancers of SMN2 splice variant expression. HEK293 SMN2-luciferase splicing reporter, luminescence, 30-36 h. Potency, µM (series often up to 46.1 µM), without a hit: top-dose activity change, positive = activation, hits mostly activators. hit rate 2.8% among 210,000; note: % of control where 0% means no effect; nearly all actives have a fitted effect of over 55% in size
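HEK293 cells carry an SMN2 […]–luciferase reporter in which exon 7 inclusion puts luciferase in frame. Cells were plated 10-12 h before compound addition, then incubated 30-36 h at 37C. ONE-Glo luminescence was read; sodium butyrate at 4.5 mM final served as control.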
An asterisk follows results filed as active; ? = inconclusive; / = no result shown. Calls come from the whole dose curve; as a rule, active = well fitted curve in the direction sought with a large enough effect; inconclusive = small, poorly fitted or top-dose-only effect, or another doubt; inactive = no such curve, though single readings can be large; an effect the other way counts as inactive or inconclusive. Potency is the fitted concentration of half-maximal effect.

SMILES	NPC1 promoter act	Luc counter	FLuc modulator	ELG1 genotoxic	Rab9 prom act	SMN2 splice enh
Cc1cc(C=O)c(C)n1-c1sc2c(c1C(=O)O)CCCC2	-5%	-1%	1%	1%	-4%	-3%
Cc1ccc(-c2nc(CCNC(=O)c3ccc(C)c(C)c3)cs2)cc1	/	/	24µM*	/	/	/
O=C(CC(=O)N/N=C\c1ccccc1[N+](=O)[O-])NCCc1ccccc1	3%	/	2%	-4%	0%	/
COC(=O)c1ccccc1NC(=O)NCCc1ccccc1OC	3.5µM*	-4%	?	9%	4µM*	13µM*
Cc1nn(-c2ccccc2)c(N2CCCC2)c1/C=N/NC(=O)c1cc(-c2cccnc2)nc2ccccc12	-3%	2%	1%	-9%	-10%	-26%
Cc1cc(NC(=O)c2ccc(F)cc2)no1	?	/	17µM*	?	?	/
O=[N+]([O-])c1cccc(-c2ccc(/C=N/NC(=S)NCc3ccco3)o2)c1	-11%	/	-5%	2%	-17%	/
NC(=O)c1ccccc1-c1nc(-c2ccccc2)no1	?	8%	24µM*	?	?	21%
Cc1[nH][nH]c(=O)c1C(c1ccc(-c2ccc(Cl)cc2Cl)o1)c1c(C)[nH][nH]c1=O	-13%	7%	?	0%	-15%	2%
COC(=O)Nc1nc2ccc(C(=O)c3ccccc3)cc2[nH]1	/	-7%	/	/	/	23%
Cc1ccc(CNC(=O)C2CCCN(S(=O)(=O)c3ccc4c(ccn4C)c3)C2)cc1 (centres undefined)	/	/	-2%	/	/	/
CCOC(=O)CCc1c(C)c(C#N)c2nc3ccccc3n2c1-n1ccnc1C	1%	9%	3%	0%	?	-12%
Cc1ccccc1C(=O)OCc1nnc(-c2ccc(Cl)cc2)o1	-1%	-5%	19µM*	8%	21%	11%
CCCCNC(=O)O[C@H]1C[C@@H]2CCN3C(=O)CCC(C)(C)[C@H](C1)[C@H]23	0%	/	1%	0%	-2%	/
COc1cc2c(C#N)c(N3CCN(C)CC3)nc(N)c2c(N)n1	-4%	1%	?	?	8%	13%
CCOc1ccc2nc(N/C(N)=N/S(C)(=O)=O)nc(C)c2c1	18%	/	?	17%	19%	/
COc1cc(/C=C(/C#N)c2nc3ccccc3c(=O)[nH]2)ccc1O	11%	-2%	8.5µM*	5%	6%	5%
Cc1ccc(-c2cc3c(nn2)-c2ccccc2C3=O)cc1	?	/	0.076µM*	?	?	/
O=C(N/N=C/c1c(F)cccc1Cl)c1cc(C2CC2)[nH]n1	?	/	17µM*	?	?	/
CS(=O)(=O)C1=NN2C(=N)/C(=C\c3ccc(OC(=O)c4ccco4)cc3)C(=O)N=C2S1	1%	/	?	1%	-1%	/
COC(=O)Cc1ccc(NC(=O)c2ccccc2Br)cc1	12%	-3%	17µM*	10%	2%	5%
Cc1cccn2cc(-c3cccc(NC(=O)c4cccs4)c3)nc12	13%	0%	4.8µM*	5%	24%	18%
CC(=O)Nc1ccc(-n2c(CCC(=O)O)ccc2-c2ccc(Br)cc2)cc1	/	/	?	/	/	0%
Fc1ccc(-c2nnc(Cc3nnc(-c4ccc(F)cc4)o3)o2)cc1	-2%	10%	-1%	-1%	0%	-5%
CCCc1ccc(-c2cc(C(=O)NC3=NCCS3)c3ccccc3n2)cc1	1.1µM*	/	0.34µM*	?	4.5µM*	/
COc1cc(NC(=O)CCc2c(C)nn(-c3ccc(N4CCCCC4)nn3)c2C)cc(OC)c1OC	/	/	19µM*	/	/	/
CS(=O)(=O)c1ccc2nc(NC(=O)CS(=O)(=O)Cc3ccccc3)sc2c1	1%	7%	17µM*	1%	11%	-6%
